HCV inh = inhibitors of hepatitis C virus infection | Potency, µM (highest dose often 41.8 µM), hits mostly inhibitors | hit rate 3.4% among 340,000 | Huh7.5.1 HCVcc-Cre infection, luciferase reporter, 44 h
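Reporter virus HCVcc-Cre (~0.5 moi) infects cells exposed to compound; seeding density 1,000 cells/well with 4 h settling beforehand. Luminescence, 15 sec read, taken 44 h post-infection following a 15 min RT substrate incubation.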
Pf growth 48h = inhibits P. falciparum growth in the first generation, 48 h. P. falciparum luciferase growth in erythrocytes, 48 h. Potency, µM (doses to about 28.7 µM), actives largely listed as inhibitors. hit rate 5.9% among 310,000. AID 504832
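Compounds are pin-transferred into medium, infected erythrocytes (2% hematocrit, 0.1% parasitemia final) are added, and plates sit one parasite generation at 37 C in 5% CO2. Detection reagent is then added and luminescence measured.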
SARS PLpro yeast = inhibitors of SARS-CoV papain-like protease in yeast. S. cerevisiae expressing SARS-CoV PLpro, growth rescue. Potency, µM (series often up to 32.9 µM), hits mostly activators. AID 485353. hit rate 0.19% among 330,000; calls by dose curve; also: nearly all actives have a fitted effect of over 55% in size
HCMV antiviral = blocks human cytomegalovirus replication; hit rate 4.5% among 410,000; activity change, negative = inhibition, % at 57.5 µM; AID 1259415; HFF cells, HCMV-luciferase reporter, 72 h; stronger effect = lower value; in the data active = activity change below about -60%; inconclusive = no clear call, values can overlap the other calls; inactive = above about -39%
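After 16 h attachment at 37C, HFF cells received test compound and HCMV-luciferase (1 PFU/cell); reporter luminescence read 72 h later, data normalized against buffer-only and known inhibitor Salinomycin.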
Pf growth 96h = P. falciparum growth inhibition at 96 hours | P. falciparum luciferase reporter growth, 96 h | Potency, µM (top dose mostly 28.7 µM), most hits filed as inhibitors | hit rate 6.9% among 320,000
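Erythrocytes infected with luciferase-expressing P. falciparum were dispensed at 2% hematocrit and 0.05% parasitemia (final), then incubated with compounds 96 hours at 37 C in 5% CO2. Luminescence after detection reagent addition reported growth.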
Sm TGR inh = S. mansoni TGR enzyme inhibition; Q962Y6; purified TGR, DTNB reduction, TNB absorbance 405 nm; Potency, µM (titrated, usually from 114 µM), hits mostly inhibitors; hit rate 3% among 360,000; AID 485364; also: nearly all actives have a fitted effect of over 60% in size
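First, TGR (20 nM dispensed) and NADPH were mixed with compound. Second, a 15 min room-temperature incubation followed. Third, further NADPH and then DTNB were added to start the reaction. Finally, TNB absorbance was monitored kinetically.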
Of the large screens only hits and unclear results are named; the others gave an inactive call. Sampled rows, rich in hits. Any-hit rate of the full collection: about 15%. Unless noted, calls follow the shape of the dose curve; as a rule, active = well fitted curve in the direction sought with a large enough effect; inconclusive = small, poorly fitted or top-dose-only effect, or another doubt; inactive = no such curve, though single readings can be large; an effect the other way counts as inactive or inconclusive.

C[C@@H]1C=CC(=O)O[C@@H]1c1ccc(Cl)cc1	Pf growth 48h inconclusive, HCMV antiviral -91.5, Pf growth 96h inconclusive
N/C(=N\OC(=O)C(c1ccccc1)c1ccccc1)c1cccnc1	Pf growth 48h inconclusive, Pf growth 96h 10µM
Cc1sc(NC(=O)c2ccco2)c(C(Nc2ccccn2)c2ccccc2)c1C (stereo unspecified)	HCV inh 14µM, Pf growth 48h inconclusive, Pf growth 96h inconclusive
CCOC(=O)c1ccccc1NC(=O)c1c(F)c(F)c(F)c(F)c1F	HCV inh 10µM
CCCCCN(C(=O)NC(=O)Nc1ccc(C)cc1C)S(C)(=O)=O	none
COc1ccc(C2C3=C(N=C4SCC(=O)N42)c2ccccc2CC3)cc1 (stereo unspecified)	Pf growth 48h inconclusive, Pf growth 96h 12µM
CC1(C(=O)NCc2ccco2)Cc2c(-c3cccc(C(N)=O)c3)ccnc2O1 (stereo unspecified)	none (no result: HCV inh, Pf growth 48h, SARS PLpro yeast, Pf growth 96h, Sm TGR inh)
CNC(=O)CN1C(=O)COc2ccc(S(=O)(=O)N3CCCCCC3)cc21	none
CNc1ccc2oc(C[C@H]3O[C@@]4(CC[C@H]3C)O[C@H]([C@H](C)C(=O)c3ccc[nH]3)[C@H](C)C[C@H]4C)nc2c1C(=O)O	HCV inh 2.2µM, Pf growth 48h 0.93µM, HCMV antiviral -100, Pf growth 96h 0.41µM
COc1ccc(N2C(=O)/C(=C/c3ccc(C)o3)C(=O)NC2=S)cc1	Sm TGR inh 1.3µM
CNS(=O)(=O)c1ccc(NC(=O)Nc2cccc(F)c2)cc1	HCMV antiviral -101
Nc1cc(-c2nn[nH]n2)ccc1F	HCMV antiviral -91, Sm TGR inh inconclusive
CC(C)Cn1c(=O)c2ccccc2n2c(CCC(=O)NC(C)c3ccccc3)nnc12 (stereo unspecified)	HCMV antiviral inconclusive (no result: HCV inh, Pf growth 48h, SARS PLpro yeast, Pf growth 96h)
C/C=C\C(=O)Nc1cccc(C2=NOC3(C2)C[C@@H](C(N)=O)N(C(=O)COc2ccc(Cl)cc2)C3)c1 (stereo partly specified)	Pf growth 48h inconclusive, Pf growth 96h inconclusive
Cn1nc([N+](=O)[O-])nc1Sc1ccc(Cl)cc1	Pf growth 48h inconclusive, Sm TGR inh inconclusive
CC(=O)N1CCCc2cc(S(=O)(=O)N(C)CC(=O)Nc3ccc(F)c(Cl)c3)ccc21	none (no result: HCV inh, Pf growth 48h, SARS PLpro yeast, Pf growth 96h)
CN1C(=O)CCC1c1cccnc1 (stereo unspecified)	Pf growth 96h 1.1µM (no result: HCV inh, SARS PLpro yeast, HCMV antiviral, Sm TGR inh)
CC1C/C(=C/c2cccn2C)C(=O)/C(=C/c2cccn2C)C1 (stereo unspecified)	HCV inh 6.3µM, Pf growth 96h inconclusive (no result: Pf growth 48h)
O=C(COC(=O)c1cccc([N+](=O)[O-])c1)Nc1ncc(Br)s1	none (no result: Pf growth 48h, Pf growth 96h, Sm TGR inh)
COc1ccc(S(=O)(=O)Nc2ccc(Cc3ccncc3)cc2)cc1OC	HCV inh inconclusive, HCMV antiviral -65
O=S(=O)(NCc1ccccc1)c1ccc(Cl)cc1	Pf growth 96h inconclusive (no result: Pf growth 48h)
CCCCn1c(N)c(N(CCOC)C(=O)c2ccc(-n3c(C)ccc3C)cc2)c(=O)[nH]c1=O	HCV inh inconclusive, Pf growth 48h inconclusive, HCMV antiviral inconclusive, Sm TGR inh 39.8µM
O=C(Nc1ccc2oc(=O)ccc2c1)c1cccnc1Cl	Pf growth 96h inconclusive
COc1ccc(CCNC(=O)c2ccc(-c3ccc([N+](=O)[O-])cc3Cl)o2)cc1OC	HCV inh 7.1µM
COc1ccccc1CNC(=O)CSc1nn2c(=O)c(C(C)(C)C)nnc2s1	Pf growth 48h 2.9µM, Pf growth 96h inconclusive
CCOc1ccc(NC(=O)CN(C)CC(=O)NC2CCCc3ccccc32)cc1OCC (stereo unspecified)	HCV inh inconclusive, Pf growth 48h inconclusive
Cc1cc(C)c(S(C)(=O)=O)c(NN)n1	none
Cc1c(O)nc(SCC(=O)Nc2ccc(Cl)cc2Cl)n(-c2ccc(F)cc2)c1=O	none (no result: HCV inh, Pf growth 48h, SARS PLpro yeast, Pf growth 96h)
Cc1ccc(S(=O)(=O)Nc2ccc(NC(=O)CN3CCCCC3)c(Cl)c2)cc1	HCMV antiviral -102 (no result: Pf growth 96h)
COc1ccc(C)cc1-n1c(C)cc(C=O)c1C	HCV inh inconclusive, Pf growth 48h inconclusive, HCMV antiviral inconclusive
COc1ccc(N2CCN(c3ccc(NC(=O)NN)cc3)CC2)cc1	Pf growth 96h 11.7µM
Cc1ccc(/C=N/NC(=O)C(C)Oc2cccc3ccccc23)o1 (stereo unspecified)	HCV inh inconclusive, HCMV antiviral -66
COc1ccc(N2C(=O)CC(Sc3nc(C)c4c(n3)CCCC4)C2=O)cc1 (stereo unspecified)	HCV inh inconclusive
Cc1ccc(S(=O)(=O)N2CCN(C(=O)c3cc4c(C)nn(-c5ccccc5C)c4s3)CC2)cc1	HCV inh inconclusive, Pf growth 48h 4.65µM, Pf growth 96h 3.29µM
CC(Sc1ccccc1)C(=O)Nc1ccc(S(=O)(=O)N2CCOCC2)cc1 (stereo unspecified)	Pf growth 48h inconclusive, HCMV antiviral -64.0, Pf growth 96h inconclusive
CC1CCN(C(=O)CSc2nnc(-c3ccncc3)n2C)CC1	Pf growth 96h inconclusive
Cc1cc(C)cc(NC(=O)C2(c3ccccc3)CC2(Cl)Cl)c1 (stereo unspecified)	Pf growth 48h 4.7µM, Pf growth 96h 2.3µM
COC(=O)Cn1c(CCC(=O)O)ccc1-c1ccccc1	Pf growth 96h 8.28µM, Sm TGR inh inconclusive (no result: Pf growth 48h)
CCc1ccc(OC)c(S(=O)(=O)Nc2ccc(Cc3ccncc3)cc2)c1	HCV inh 8.9µM, Pf growth 48h inconclusive, HCMV antiviral -75
CCCCNC(=O)CNC(=O)c1nn(-c2ccc(OC)c(Cl)c2)c(=O)c2ccccc12	none (no result: Pf growth 48h)
Cc1ccc(CCNC(=O)Cc2ccc(NC3=NC4CS(=O)(=O)CC4S3)cc2)cc1 (stereo unspecified)	Pf growth 96h inconclusive
COc1cc(C(CCN2CCN(c3ccccc3)CC2)c2c(OC)cc(OC)c3c(C)cc(=O)oc23)cc(OC)c1OC (stereo unspecified)	HCV inh 4µM, Pf growth 48h 2.6µM, Pf growth 96h 3.7µM
O=C(c1ccco1)N1N=C(c2ccccc2)CC1c1ccc2nccnc2c1 (stereo unspecified)	HCV inh inconclusive, Pf growth 48h inconclusive, Pf growth 96h 7.4µM, Sm TGR inh inconclusive
CN(C)C1=NCCN1CC1CCCCC1	none
CCn1c(SCC(=O)c2ccc(Cl)cc2)nnc1-c1ccoc1C	HCV inh inconclusive, Pf growth 48h inconclusive, SARS PLpro yeast inconclusive, Pf growth 96h 15µM, Sm TGR inh 25µM
Cn1cc(/C=C/c2cc[n+](C)cc2)c2cc(Cl)ccc21	HCV inh inconclusive, Pf growth 48h 0.66µM, HCMV antiviral -102, Pf growth 96h 0.17µM
CCC(=O)C1=C(c2ccc(F)cc2)N(C(=O)CC)n2cnnc2S1	HCMV antiviral -82, Sm TGR inh inconclusive (no result: HCV inh, Pf growth 48h, SARS PLpro yeast, Pf growth 96h)
